Most compounds without a hit are left out; they make up all but 11% or so of the library.
VACV Venus inh – vaccinia inhibition (Venus reporter). actives 0.46% (n = 330,000). Potency, µM (series often up to 36.5 µM), for inactives: top-dose activity change, negative = inhibition, actives largely listed as inhibitors. Vaccinia virus Venus reporter expression, fluorescence. AID 720580; calls by dose curve; tested in A549 cells; further: on the % scale 0 is the no-effect control and ±100 the full control effect; nearly all actives have a fitted effect of over 30% in size
Pf growth 96h – inhibits malaria parasite growth, 96 h. P. falciparum luciferase reporter growth, 96 h. AID 504834. actives 6.9% (n = 320,000). Potency, µM (top dose mostly 28.7 µM), for the others: at the top dose activity change, negative = inhibition, usual class: inhibitors; further: on the % scale 0 is the no-effect control and ±100 the full control effect
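Readout is luminescence from an integrated firefly luciferase in P. falciparum. Red cells, 2% hematocrit and 0.05% parasitemia final, were cultured with compound through two parasite generations (96 hours) at 37 C, 5% CO2.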
Pf growth 48h – P. falciparum growth inhibition at 48 hours (one generation). Potency, µM (doses to about 28.7 µM), without a hit: at the top dose activity change, negative = inhibition, actives largely listed as inhibitors. actives 5.9% (n = 310,000). P. falciparum luciferase growth in erythrocytes, 48 h. AID 504832; further: on the % scale 0 is the no-effect control and ±100 the full control effect
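Luminescence readout; reporter = integrated firefly luciferase in P. falciparum. RBC culture at 2% hematocrit, 0.1% parasitemia final, 37 C/5% CO2; decreased signal taken as growth inhibition.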
Vaccinia mCherry – inhibitors of vaccinia virus infection (mCherry reporter signal); Vaccinia virus mCherry reporter infection, fluorescence; Potency, µM (titrated, usually from 36.5 µM), without a hit: at the highest dose activity change, negative = inhibition, hits mostly inhibitors; actives 0.63% (n = 310,000); AID 720579; calls by dose curve; tested in A549 cells; further: on the % scale 0 is the no-effect control and ±100 the full control effect; nearly all actives have a fitted effect of over 35% in size
NS1 inh – influenza NS1 inhibition | Potency, µM (titrated, usually from 46.1 µM), inactives show at the top dose activity, positive = more growth | actives 0.4% (n = 270,000) | AID 2326; calls by dose curve; further: actives are rising curves; nearly all actives have a fitted effect of over 50% in size
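Compounds were scored for reversing the slow growth caused by influenza A NS1 in S. cerevisiae, measured by optical density at 600 nm. Assay medium contained 2% galactose at pH 6.0; NS1-free yeast of the same strain were the positive control.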
HCV inhibitor – blocks hepatitis C virus; Huh7.5.1 HCVcc-Cre infection, luciferase reporter, 44 h; Potency, µM (series often up to 41.8 µM), for inactives: at the highest dose activity change, negative = inhibition, actives largely listed as inhibitors; actives 3.4% (n = 340,000); further: on the % scale 0 is the no-effect control and ±100 the full control effect
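Reporter virus HCVcc-Cre (~0.5 moi) infects cells exposed to compound; seeding density 1,000 cells/well with 4 h settling beforehand. Luminescence, 15 sec read, taken 44 h post-infection following a 15 min RT substrate incubation.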
Starred values were filed as active, the others as inactive; i = inactive; ? = inconclusive; . = not tested or not shown; [ ] = dose if it differs, or a comment. Unless noted, the call rests on the fitted dose curve; in most records, active means well fitted inhibition curve with a large enough effect; inconclusive means small, poorly fitted or top-dose-only effect, or another doubt; inactive means no such curve, though single readings can be large or run the other way. Potency means the concentration at half of the fitted maximal effect.

SMILES	VACV Venus inh	Pf growth 96h	Pf growth 48h	Vaccinia mCherry	NS1 inh	HCV inhibitor
O=C(NCCc1ccccc1)c1ccc2nc(-c3ccco3)c(-c3ccco3)nc2c1	.	-14%	.	.	14µM*	11µM*
CCOCCOc1cccc(C(=O)NC(c2ccccc2)c2ccccc2)c1	.	2.1µM*	?	.	7%	-14%
Cn1c(SCC(=O)Nc2cccnc2Cl)nc2ccccc21	-17%	.	.	-5%	.	2%
c1nc(N2CCCCC2)c2[nH]cnc2n1	-13%	13µM*	-8%	-2%	4%	-2%
O=c1c2[nH]c3ccc(Cl)cc3c2ncn1CCN1CCCCC1	-7%	60%	.	.	5%	4%
CCC(=O)Nc1ccc(N2CCN(C(=O)c3cccs3)CC2)cc1	.	13%	2%	.	0%	14%
Cc1nn(C)c(Oc2ccc(Cl)cc2)c1C(=O)Nc1ccc(F)cc1F	.	?	8%	.	10%	10µM*
CC(C)(C)n1nnnc1CN(Cc1cccnc1)Cc1ccccc1Cl	-15%	.	15µM*	-20%	-13%	8%
O=C(CNC(=O)c1ccccc1Cl)N/N=C/c1ccc([N+](=O)[O-])s1	?	?	?	?	17%	13µM*
CC(Cc1ccccc1)NC(=O)c1ccc(N)cc1 (stereo not drawn)	-5%	12µM*	102%	-13%	12%	16%
C#CCOCCOCCOCCNc1nc(N2CCN(C(=O)[C@H](C(C)C)n3cc(CCO)nn3)CC2)nc(N2CCN(C(=O)[C@H](C)n3cc(CCCN=C(N)N)nn3)CC2)n1	6%	.	.	-14%	.	-6%[8.37 µM]
O=C1NC(C2CC3C=CC2C3)Nc2ccccc21 (stereo not drawn)	-3%	.	.	i	.	.
COc1ccc(NC(=O)N2CCc3ccccc3C2)c(OC)c1	.	38%	3%	.	1%	9%
CCN(Cc1ccccc1)C(c1cc2cc(C)cc(C)c2[nH]c1=O)c1nnnn1CCOC (stereo not drawn)	-13%	0%	?	.	-51%	3%
CCOC(=O)c1c(C)[nH]c(-c2csc(C)n2)c1C	-4%	83%	60%	-6%	-4%	?
Cc1c(OC(C)C(=O)NC2CC(C)(C)NC(C)(C)C2)ccc2c3c(c(=O)oc12)CCC3 (stereo not drawn)	-28%	?	?	i	3%	-14%
O=[N+]([O-])c1cccc(CN2CCN(Cc3ccc(Br)cc3)CC2)c1	.	?	-22%	.	.	22µM*
COc1ccc(-c2oc3ccc(-c4cc(OC)c(OC)c(OC)c4)cc3c2C#Cc2ccsc2)cc1	-5%	7.4µM*	-41%	i	7%	-6%
Cc1ccc(Nc2nc(N)nc(CCl)n2)cc1	-7%	?	?	i	4%	-81%
C=CCNC(=O)c1ccc2c(c1)S(=O)(=O)c1ccccc1C2=O	-10%	.	.	?	.	25µM*
O=C(Nc1ccncc1)c1cn(-c2ccccc2)nc1-c1cccs1	-28%	2.9µM*	.	?	-1%	?
CC1=CC(C)C(=O)N(CCN2CCOCC2)C(C)=C1 (stereo not drawn)	-9%	.	.	0%	.	.
Cc1nc(C(=O)NCCO)cc2c1[nH]c1ccccc12	.	6%	2%[0.00184 µM]	.	5%	11µM*
C#CCOc1ccc(C2C3=C(CCCC3=O)N(CC(=O)O)C3=C2C(=O)CCC3)cc1Br	1%	14%	21%	-20%	1%	1%
Cc1nc2ncnn2c(Nc2ccc3c(c2)OCO3)c1Cc1ccccc1	.	44%	?	.	-9%	-13%
SMILES	VACV Venus inh	Pf growth 96h	Pf growth 48h	Vaccinia mCherry	NS1 inh	HCV inhibitor
O=C(c1ccco1)N1N=C(c2ccco2)CC1c1ccc(Cl)cc1Cl (stereo not drawn)	.	4.1µM*	8.3µM*	.	.	-11%
O=C(CN(Cc1ccccc1)C(=O)c1csnn1)NCCc1ccccc1	-1%	15%	-7%	10%	3%	27%
CCNC(=S)NN(c1ccccc1)c1ccccc1	-15%	?	.	i	2%	-2%
Cc1cccc(Nc2nc(N)nc(CCl)n2)c1C	?	1.5µM*	?	?	5%	-75%
COc1cc(NC(=O)c2cc(-c3ccco3)on2)c(OC)cc1Cl	.	25%	7%	.	-14%	-9%
CSc1oc(-c2ccc(F)cc2)nc1S(=O)(=O)c1ccc(Br)cc1	-13%	.	.	-16%	.	.
O=S(=O)(Nc1cccc(-c2ccc3nncn3n2)c1)c1ccccc1F	-12%	?	?	-4%	.	-15%
O=C(c1ccc(Br)o1)N1CCN(c2ccccn2)CC1	.	2%	-27%	.	-2%	-9%
CCOc1cc(C(=O)N2CCN(C/C=C/c3ccccc3)CC2)cc(OCC)c1OCC	-19%	5.2µM*	.	-9%	-6%	-18%
CCc1oc2ccccc2c1C(=O)c1cc(I)c(O)c(I)c1	.	1.9µM*	-15%	.	.	.
CC/C(=N\N1CCCCCC1)c1c(O)n(-c2ccccc2C)c(=O)[nH]c1=O	-20%	4.7µM*	?	?	2%	?
c1cnc2c(OCc3nc4ccccc4[nH]3)cccc2c1	-3%	8.3µM*	53%	-14%	-38%	-9%
COc1cccc(N2CCN(C(=O)CC(C)(C)CC3=NS(=O)(=O)c4ccccc4N3)CC2)c1	-15%	?	?	-8%	14%	11µM*
CCOc1ccc(CCNC(=O)c2nn(C)c3c2CS(=O)(=O)c2ccccc2-3)cc1	.	28%	?	.	8%	?
O=C(N/N=C/c1ccc2c(c1)OCO2)c1cc(-c2ccccc2)nc2ccccc12	0%	12µM*	?	?	11%	6%
COc1ccc([N+](=O)[O-])cc1NC(=O)CSc1nc(C)cc(C)n1	-2%	?	4%	-19%	-9%	?
